Measured values from PubChem BioAssay (NCI).
This is part of a sample that, as a whole, favours compounds with a hit. Of some 83,000 tested, about 20% had one in any assay.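 The test compound was applied at a single concentration to cells in 96-well plates for 48 hours, and percent growth was recorded.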 Values without a mark were called inactive. Active and inactive are the calls of the source.

tested on: IGROV1 ovarian; assay: NCI-60 one-dose screen, 48 h (100 = growth as untreated, 0 = no growth, -100 = all killed); details: 10 µM unless noted
Protocol: Growth inhibition of the IGROV1 human tumor cell line is measured as a screen for anti-cancer activity. Cells are grown in 96 well plates and exposed to the test compound for 48 hours. Compounds are tested at a single concentration, which is 10^-5 M for most compounds. The reported endpoint is percent growth (GI% or GIPRCNT), where numbers from 0 - 100% represent growth inhibition, and numbers from -100% - 0 represent cell death. For example, a value of 40 represents 60% growth inhibition. A value of 0 means no net growth occurred over the course of the experiment. A value of -40 indicates 40% of cells at the beginning of the experiment died by the end of the experiment. A value of -100 means all cells are dead at the end of the experiment.
NCI-60 Human Tumor Cell Lines Screen was performed using the standard one-dose NCI protocol, which is described in more detail at https://dtp.cancer.gov/discovery_development/nci-60/default.htm.
Compounds with GIPRCNT values below 10 were considered active. Activity score was based on GIPRCNT using the following formula: […]
Score is 0 for GIPRCNT values of 100 or above, 50 for GIPRCNT values of 0, and 100 for GIPRCNT values of -100.

| Compound | growth |
| --- | --- |
| COC(=O)/C=C1/SC(=Nc2ccc(C)cc2)N(CCc2c[nH]c3ccc(O)cc23)C1=O | 27.5% |
| COC(C(=O)[C@@H](O)[C@@H](C)O)[C@@H]1Cc2cc3cc(O[C@H]4C[C@@H](O[C@H]5C[C@@H](O)[C@H](O)C(C)O5)[C@H](O)C(C)O4)cc(O)c3c(O)c2C(=O)[C@H]1O[C@H]1C[C@@H](O[C@H]2C[C@@H](O[C@H]3C[C@@H](OC)[C@H](O)C(C)O3)[C@@H](O)C(C)O2)[C@H](O)C(C)O1 (stereo not given in full) | 32.4% |
| Cc1nc2c(=O)[nH]c(SCC(=O)Nc3cccc(F)c3)nc2[nH]c1=O | 108% |
| N#Cc1c(-c2ccc(Cl)cc2)nc(SCC(=O)NC2=NN=C(c3ccccc3)CS2)[nH]c1=O | 90.4% |
| CS(=O)(=O)c1cccc(-c2c(-c3cccc(OS(N)(=O)=O)c3)nc3sccn23)c1 | 97.9% |
| OCCOCCN(Cc1ccccn1)Cc1cc(I)cc(I)c1O | 77.9% |
| Nc1ncnc2c1N=C(c1ccc3c(c1)OCO3)CC(c1cccc(Nc3ccnc4cc(Cl)ccc34)c1)N2 (stereo not given) | 59.4% |
| Cn1cc(-c2nc(-c3c[nH]c4ccncc34)cs2)c2ccccc21 | 67.3% |
| COc1ccc2c(O)c(/C=C3\N=Nc4ccccc43)oc2c1C[C@@H]1CCNC[C@H]1F | 76.4% |
| CC1=C(Nc2ccc(N3CCN(C)CC3)cc2)C(=O)c2cncnc2C1=O | 1.56% (active) |
| CCN(CC)c1ccc(/C=C/C(=O)c2ccc(Nc3nc(Nc4ccccc4)nc(Nc4ccccc4)n3)cc2)cc1 | 47.8% |
| Cn1cccc1C(=O)C1C(c2cccc([N+](=O)[O-])c2)C2C3CCCCC3CN2C12C(=O)Nc1ccc(Cl)cc12 (stereo not given) | 8.94% (active) |
| CCCC(=O)NC(c1ccc2c(c1)OCO2)c1ccc2cccnc2c1O (stereo not given) | 5.54% (active) |
| CC(=O)c1cc(O)c2ccccc2c1O | 52.8% |
| Clc1ccc(Nc2nnc(COc3ccccc3)c3ccccc23)cc1 | 16.1% |
| O=S(=O)(NCCCNc1nccc(-c2c(-c3ccc(F)c(O)c3)nc3occn23)n1)c1ccccc1 | 92.1% |
| CCCCCCCCCCCCCCCCCCOc1ccccc1CC(=O)NCC[N+]1(C)CCCC1 | -21.5% (active) |
| COc1ccc2c3c([nH]c2c1)C(=O)c1nc(C)ccc1C3=O | 28.8% |
| COc1cc(-c2csc(NC(=O)c3cc(-n4cnc(C)c4)cc(C(F)(F)F)c3)n2)cc(OC)c1OC | 52% |
| CCCCNc1ccc(C#N)c(OCCN(CC)CC)c1 | 105% |

| Compound | growth |
| --- | --- |
| CCOC(=O)c1cc(-c2ccc([N+](=O)[O-])cc2)n(-c2ccc(C(=O)O)c(O)c2)c1C | -11.3% (active) |
| Cc1ccc(CNc2ccc(Cl)cc2NCc2ccc(C)c(O)c2)cc1O | 24.2% |
| OCCCC1CCN(C(Cc2ccccc2)c2ccccc2)CC1 (stereo not given) | 96.8% |
| COc1cc(-c2nc(SCCC(C)C)nc(Nc3ccccc3Cl)c2C#N)cc(OC)c1OC | 91.6% |
| O=C(O)c1ccc(-n2cc(/C=N/Nc3ccc(F)cc3)c(-c3cc4ccccc4oc3=O)n2)cc1 | 74% |
| COc1ccc(C(=S)N2CCN(c3ccccc3Cl)CC2)cc1OC | 105% |
| COc1ccc(C2=Nc3c/c(=C\c4c(O)[nH]c5ccc(Cl)cc45)ccc3=N2)cc1 | 75.3% |
| CCCC(O)Cn1ncc(C(=O)OCC)c1NC(=O)NCc1ccccc1F (stereo not given) | 92.9% |
| COc1cccc(NC(=O)Cn2cc(CN3CCN(c4ccnc5cc(Cl)ccc45)CC3)nn2)c1 | 84.9% |
| COc1cccc(/C=C/C(=O)c2cc3c(N)c(C(=O)Nc4ccccc4)sc3nc2C)c1 | 2.44% (active) |
| COc1cc(/C=C\c2cc(/C=C\c3ccc(O)c(OC)c3)n(C(=O)COc3ccc(Cl)cc3Cl)n2)ccc1O | 12.5% |
| CCc1ccc(C(=O)/C=C/C23c4ccccc4C(c4ccccc42)C2C(=O)NC(=O)C23)cc1 (stereo not given) | 0.604% (active) |
| CN(C)C1CCN(Cc2ccc(NC(=O)c3cncc(C#Cc4cnc(N)c5ncccc45)c3)cc2C(F)(F)F)CC1 | 112% |
| Cc1ccc(-c2nc(/C=C3/C(=O)Nc4ccccc43)c3ccccn23)cc1 | 22.9% |
| Cc1ccc(Sc2nnc(/N=C3\C(=O)Nc4ccccc43)s2)cc1 | 88.6% |
| O=C(Nc1ncc(Cc2ccc(Cl)c(C(F)(F)F)c2)s1)c1ccc2nnsc2c1 | 67.9% |
| N#C/C(=C/c1ccc([N+](=O)[O-])cc1)n1nnc2cc(F)c(F)cc21 | 73.6% |
| COc1ccc2cc(C(=O)c3coc4ccc(O)cc34)ccc2c1 | 85.2% |
| CCN(C(=O)N1CCN(c2cc3c(cc2F)c(=O)c(C(=O)O)cn3C2CC2)CC1)c1nc(-c2ccc(Cl)cc2)cs1 | -9.58% (active) |
| N#CC1=C(c2ccc(Cl)cc2)Nc2c(c(-c3ccc(Cl)cc3)nn2-c2ccccc2)C12C(=O)Nc1ccc(Cl)cc12 (stereo not given) | 36.7% |
